The source of these data is the supplement of paper PMC8728848.

This is one part of a sample in which the strongest signals are shown more often than they occur.

Assay in all cases: glycan array binding signal (z-score within array); higher = stronger binding
Common to all, as to conditions: glycan notation: IUPAC condensed, linker removed

Assay [1] relates to Man(a1-2)Man(a1-2)Man(a1-3)Man. In a few lines:
(§1)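 Columns mapping to the same glycan were averaged after glycan names were converted to IUPAC-condensed notation. The data come from 3228 arrays in the Consortium for Functional Glycomics database, limited to those with an available protein sequence. Binding is reported as a within-array Z-score averaged across arrays of one protein sequence and across linkers.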

Assay [2] relates to Man(a1-2)Man(a1-3)[Man(a1-2)Man(a1-6)]Man. The method, boiled down:
as §1

A further assay has as its system Man(a1-2)Man(a1-3)Man. The method, boiled down:
as §1

Assay [3] deals with Man(a1-2)Man(a1-3)[Man(a1-2)Man(a1-6)]Man(a1-6)[Man(a1-2)Man(a1-2)Man(a1-3)]Man(b1-4)GlcNAc(b1-4)GlcNAc. The method, boiled down:
as §1

Another assay has as its system Kdn(a2-3)Gal(b1-4)GlcNAc. The method, boiled down:
as §1

In assay [4] the test system is Man(a1-2)Man(a1-6)[Man(a1-3)]Man(a1-6)[Man(a1-2)Man(a1-2)Man(a1-3)]Man(b1-4)GlcNAc(b1-4)GlcNAc. The method, boiled down:
as §1

In assay [5] the test system is Man(a1-2)Man(a1-2)Man(a1-6)[Man(a1-3)]Man. In a few lines: as §1
Assay [6] concerns Man(a1-2)Man(a1-3)[Man(a1-2)Man(a1-6)]Man(a1-6)[Man(a1-2)Man(a1-2)Man(a1-3)]Man. The method, boiled down: as §1
Assay [7] relates to Man(a1-2)Man(a1-3)[Man(a1-6)]Man(a1-6)[Man(a1-2)Man(a1-3)]Man(b1-4)GlcNAc(b1-4)GlcNAc. The method, boiled down: as §1
Assay [8] concerns Man(a1-2)Man(a1-6)[Man(a1-3)]Man(a1-6)[Man(a1-2)Man(a1-2)Man(a1-3)]Man. In a few lines: as §1

With AgI/IIC123-GFP (Streptococcus mutans), the “glycan array binding signal (z-score)” value is -0.465 in [1] and 0.368 in [2].

“SpGH101 (Streptococcus pneumoniae), Q8DR60”: the “glycan array binding signal (z-score)” value in the assay on Man(a1-2)Man(a1-3)Man is -0.182; in assay [3], -0.2.

Consider Wza (Escherichia coli), P0A930, for which, in assay [1], the “glycan array binding signal (z-score)” value turned out to be 2.8.

Regarding “SiiE (Salmonella typhimurium), A0A0H3NVH0”, the “glycan array binding signal (z-score)” value in the assay on Kdn(a2-3)Gal(b1-4)GlcNAc was 2.58; in assay [4] it was -0.297.

As for LcI (Legionella pneumophila), in assay [2], the “glycan array binding signal (z-score)” value was -0.584.

Take BambL (Burhholderia ambifaria), Q0B4G1: the “glycan array binding signal (z-score)” value in the assay with Man(a1-2)Man(a1-3)Man was -0.316.

For Actinohivin (Actinomycete K97), the “glycan array binding signal (z-score)” value in assay [1] was determined as 3.74; in [5], 16.1; in the assay on Man(a1-2)Man(a1-3)Man it was 1.82; in assay [3], 3.83; in [6], 12.4; in [2], 1.78. In addition, the figures for the “glycan array binding signal (z-score)” value in [7], in assay [4] and in assay [8] were 3.51, 6.4 and 8.54, respectively.
